# High-throughput results (PubChem BioAssay)
# A selection: hits, their analogues and other compounds. The true share with any hit is near 8.7%.
# G9a block = inhibitors of human histone lysine methyltransferase G9a; Q96KQ7; G9a H3K9 monomethylation, AlphaScreen, 2 h; Potency, µM (series often up to 102 µM), usual class: inhibitors; 8.8% of 350,000 active; also: nearly all actives have a fitted effect of over 75% in size
#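 Quantitative HTS format: methyltransferase activity on a biotin-tagged H3K9 peptide is measured by AlphaScreen, using a rabbit anti-monomethyl-H3K9 antibody with streptavidin donor and anti-IgG acceptor beads. Final levels are 20 nM enzyme, 500 nM peptide, 20 uM SAM; 2 h RT.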
# 12-LOX inh = inhibitors of human 12S-lipoxygenase ALOX12; 1.1% of 580,000 active; AID 1671190; purified 12hLO, xylenol orange hydroperoxide absorbance; Potency, µM (highest dose often 108 µM), hits mostly inhibitors
#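 Purified human 12hLO at 150 nM in 25 mM Hepes, 0.01% Triton X-100, pH 7.0, preincubated 15 min at room temperature with compound. Reaction started with 40 uM arachidonic acid, 30 min at room temperature. Hydroperoxide measured by Fe-xylenol orange, 573/405 nm absorbance ratio.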
# HP1b chromo inh = HP1-beta chromodomain-methylated histone interaction inhibition. 0.56% of 390,000 active. AlphaScreen HP1-beta / biotin-H3K9me3 peptide binding. Potency, µM (highest dose often 114 µM), usual class: inhibitors. P83916; also: nearly all actives have a fitted effect of over 70% in size
#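 HP1-beta protein (50 nM final) preincubated 30 min at room temperature with biotinylated H3(1-18)K9me3 peptide (50 nM) in PBS pH 7.4, 0.01% Tween-20, then compound added for 30 min. AlphaScreen streptavidin donor/nickel chelate acceptor beads (10 ug/mL final), 30 min dark, luminescence read.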
# JMJD2A Tudor = JMJD2A Tudor domain (human) inhibition. AlphaScreen JMJD2A-Tudor / H3K4me3 peptide binding. Potency, µM (series often up to 114 µM), most hits filed as inhibitors. 4.4% of 390,000 active; also: nearly all actives have a fitted effect of over 50% in size
# Sfp PPTase inh = Sfp phosphopantetheinyl transferase inhibition; AID 1490; Q9F4F7; 3.5% of 310,000 active; Potency, µM, most hits filed as inhibitors; Biochemical Sfp PPTase activity, qHTS;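 also: the enzyme is Sfp with the accession as filed and its product quenches rhodamine fluorescence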
#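 After 15 min at room temperature with compound, 15 nM Sfp received 5 uM rhodamine-CoA plus 12.5 uM BHQ-2-ybbR (50 mM Hepes pH 7.6, 10 mM MgCl2). Rate came from the fluorescence difference over 30 min, ex 525/em 598 nm.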
# BAZ2B inh = blocks human BAZ2B. 4.4% of 360,000 active. AlphaScreen BAZ2B-H3K14Ac peptide displacement. Q9UIF8. Potency, µM (highest dose often 114 µM), most hits filed as inhibitors; also: nearly all actives have a fitted effect of over 60% in size
# Target sequence (Q9UIF8 whole entry, looked up): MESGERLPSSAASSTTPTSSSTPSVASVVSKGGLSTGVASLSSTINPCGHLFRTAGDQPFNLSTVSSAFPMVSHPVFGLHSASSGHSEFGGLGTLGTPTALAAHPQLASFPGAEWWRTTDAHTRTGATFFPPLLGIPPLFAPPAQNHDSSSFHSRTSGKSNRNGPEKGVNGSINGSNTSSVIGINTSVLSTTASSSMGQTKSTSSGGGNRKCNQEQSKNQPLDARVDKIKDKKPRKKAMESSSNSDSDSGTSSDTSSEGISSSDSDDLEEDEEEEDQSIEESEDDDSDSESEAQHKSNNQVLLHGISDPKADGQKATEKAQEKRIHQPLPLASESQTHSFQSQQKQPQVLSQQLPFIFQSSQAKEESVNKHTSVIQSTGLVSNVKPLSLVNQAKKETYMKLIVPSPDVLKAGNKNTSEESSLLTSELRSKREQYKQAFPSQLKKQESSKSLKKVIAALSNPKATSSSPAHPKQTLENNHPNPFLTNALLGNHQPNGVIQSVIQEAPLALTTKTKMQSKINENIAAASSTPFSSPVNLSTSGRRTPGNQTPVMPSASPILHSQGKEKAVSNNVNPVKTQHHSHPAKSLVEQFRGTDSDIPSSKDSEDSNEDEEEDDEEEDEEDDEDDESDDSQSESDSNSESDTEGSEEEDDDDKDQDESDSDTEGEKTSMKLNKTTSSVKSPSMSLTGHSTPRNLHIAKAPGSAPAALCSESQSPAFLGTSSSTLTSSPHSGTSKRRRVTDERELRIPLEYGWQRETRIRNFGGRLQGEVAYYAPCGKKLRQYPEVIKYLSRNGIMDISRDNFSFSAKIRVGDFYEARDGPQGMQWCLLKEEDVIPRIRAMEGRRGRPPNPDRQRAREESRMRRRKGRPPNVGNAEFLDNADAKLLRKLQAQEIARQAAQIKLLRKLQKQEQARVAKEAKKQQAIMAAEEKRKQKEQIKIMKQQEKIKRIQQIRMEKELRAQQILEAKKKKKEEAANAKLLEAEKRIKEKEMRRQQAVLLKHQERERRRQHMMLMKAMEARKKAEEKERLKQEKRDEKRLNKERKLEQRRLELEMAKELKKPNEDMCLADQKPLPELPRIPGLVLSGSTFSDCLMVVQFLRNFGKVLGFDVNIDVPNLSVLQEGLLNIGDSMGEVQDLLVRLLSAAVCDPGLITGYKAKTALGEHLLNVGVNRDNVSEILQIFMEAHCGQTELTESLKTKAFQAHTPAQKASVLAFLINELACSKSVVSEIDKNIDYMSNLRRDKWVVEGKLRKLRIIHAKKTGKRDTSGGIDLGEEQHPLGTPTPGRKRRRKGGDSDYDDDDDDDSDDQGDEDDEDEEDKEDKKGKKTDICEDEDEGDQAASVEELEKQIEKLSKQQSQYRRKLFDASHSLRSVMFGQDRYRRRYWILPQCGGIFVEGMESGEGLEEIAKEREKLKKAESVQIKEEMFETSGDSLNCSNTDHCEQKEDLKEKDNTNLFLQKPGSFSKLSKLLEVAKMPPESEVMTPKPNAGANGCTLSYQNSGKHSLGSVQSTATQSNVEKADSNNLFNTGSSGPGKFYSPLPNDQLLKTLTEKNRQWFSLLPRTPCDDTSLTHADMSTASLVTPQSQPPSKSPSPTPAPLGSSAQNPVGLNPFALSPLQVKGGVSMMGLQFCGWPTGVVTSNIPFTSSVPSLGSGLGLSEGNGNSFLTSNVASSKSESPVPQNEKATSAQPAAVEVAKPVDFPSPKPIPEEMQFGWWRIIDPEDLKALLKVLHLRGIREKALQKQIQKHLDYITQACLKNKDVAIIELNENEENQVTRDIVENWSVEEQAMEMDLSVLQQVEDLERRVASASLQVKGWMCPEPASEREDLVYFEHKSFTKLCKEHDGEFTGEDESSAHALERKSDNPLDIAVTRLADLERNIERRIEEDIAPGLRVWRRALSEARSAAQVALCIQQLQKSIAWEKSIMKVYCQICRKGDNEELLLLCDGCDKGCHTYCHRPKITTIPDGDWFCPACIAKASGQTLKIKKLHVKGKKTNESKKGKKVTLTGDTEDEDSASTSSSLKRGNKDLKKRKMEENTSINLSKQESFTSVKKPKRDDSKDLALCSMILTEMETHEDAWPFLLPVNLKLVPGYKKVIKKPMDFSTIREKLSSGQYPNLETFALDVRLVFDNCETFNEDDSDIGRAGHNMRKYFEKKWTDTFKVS
#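 In this displacement format the biotinylated H3(5-23) peptide acetylated at Lys14 serves as ligand at 50 nM, with BAZ2B at 50 nM in PBS pH 7.4 containing 0.01% Tween-20. Donor and acceptor beads are 10 ug/mL final.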
# A number is an active result; n = inactive; u = inconclusive; x = not tested or not shown; [ ] = another dose, or the depositor's remark. Calls follow the shape of the dose curve; as a rule, active = well fitted curve in the direction sought with a large enough effect; inconclusive = small, poorly fitted or top-dose-only effect, or another doubt; inactive = no such curve, though single readings can be large; an effect the other way counts as inactive or inconclusive.
SMILES,G9a block,12-LOX inh,HP1b chromo inh,JMJD2A Tudor,Sfp PPTase inh,BAZ2B inh
Cc1cc2cc(CN(Cc3ccco3)S(=O)(=O)c3c(C)ccc4nsnc34)c(=O)[nH]c2cc1C,n,n,n,n,50.1µM,n
NC(=S)N/N=C1\c2ccccc2-c2c(C(=O)O)cccc21,28µM,32µM,n,n,79µM,n
O=C(Nc1ccccn1)c1ccccc1,x,n,n,n,x,x
C=CC[n+]1c(/C=C/c2ccc(OC(C)=O)c(OC)c2)ccc2ccccc21,79µM,u,n,n,n,n
CC1(OC(=O)c2ccco2)C(=O)C=C2C=C(C3CC3)OC=C2C1=O (stereo unspecified),x,44.7µM,n,u,n,x
CCN(CC)C(=O)C1CCCN(Cc2ccccc2C(F)(F)F)C1 (stereo unspecified),u,u,u,4.47µM,n,79.4µM
COc1ccccc1-c1noc(CSc2nnc(-c3cccs3)n2C2CC2)n1,x,n,x,x,x,x
Cc1ccc(NC(=O)COC(=O)/C=C/c2cccc(Cl)c2)cc1S(=O)(=O)N1CCOCC1,40µM,n,n,n,n,n
CCCCC(=O)NC(c1cccs1)c1cc(Cl)c2cccnc2c1O (stereo unspecified),u,n,n,n,n,n
CC(/C=C/C=C(\C)C(=O)O[C@@H]1O[C@H](CO[C@@H]2O[C@H](CO)[C@@H](O)[C@H](O)[C@H]2O)[C@@H](O)[C@H](O)[C@H]1O)=C\C=C\C=C(C)\C=C\C=C(/C)C(=O)O[C@@H]1O[C@H](CO[C@@H]2O[C@H](CO)[C@@H](O)[C@H](O)[C@H]2O)[C@@H](O)[C@H](O)[C@H]1O,17.8µM,u,x,x,n,x
CCn1nnnc1SCC(=O)c1cccc(OC)c1,u,n,n,n,n,n
CC(C)(C)NC(=O)CCc1nnc(Cc2c[nH]c3ccccc23)o1,45µM,n,n,n,n,n
CCCCCCCC(=O)OC(CN1CCCCC1)CN1CCCC1=O (stereo unspecified),11µM,n,n,n,n,n
O=C(NC(=S)NCc1ccccc1Cl)c1cccs1,x,15.8µM,n,n,x,x
COC(=O)[C@H](NC(=O)[C@@H]1C[C@H](NC(=O)NC(C)C)CN1C(=O)c1cccn1C)C(C)C,x,n,x,x,x,x
Cc1ccc(CN(CCN(C)C)C(=O)c2cccc(C#N)c2)o1,x,n,x,x,x,x
COc1ccc(-c2cc(N3CCCC(NC(=O)c4cccc(C#N)c4)C3)n[nH]2)cc1 (stereo unspecified),x,n,x,x,x,x
COc1cc2ncnc(NCc3cc(F)ccc3F)c2cc1OC,n[2.33 µM],n,n,n,n,n
O=C(Nc1ccccc1)C1CCCN1S(=O)(=O)c1cccs1 (stereo unspecified),u,n,n,n,x,n
Cc1nc(CCNC(=O)CC(C)C)no1,x,n,x,x,x,x
COc1cc(C(=O)NC(=S)N2CCN(C)CC2)cc(OC)c1OC,x,n,n,n,x,x
CN1CCc2nc(SCC(=O)Nc3cccc(F)c3)c(C#N)c(-c3cccs3)c2C1,x,u,n,u,79µM,50µM
CC(O)(C#CCN1CCOCC1)c1ccccc1 (stereo unspecified),40µM,n,n,n,n,n
Cc1cc(=O)oc2cc(OC(=O)c3cncc(Br)c3)ccc12,n,n,n,n,n,n
COc1ccc(N2C(=O)[C@@H]3[C@H](C2=O)[C@H](C(C)=O)N2c4ccccc4C=C[C@@H]32)cc1,8.91µM,u,n,n,n,u
SMILES,G9a block,12-LOX inh,HP1b chromo inh,JMJD2A Tudor,Sfp PPTase inh,BAZ2B inh
Cc1ccc(C2=NNC(c3cccc(F)c3)S2)cc1 (stereo unspecified),u,n,n,n,n,n
CC1CC(C)CN(Cc2nc(N)nc(Nc3ccccc3)n2)C1 (stereo unspecified),x,n,n,u,n,u
CCOc1ccc(CCNC(=O)c2nc(-c3cccc(F)c3)n3c2CCCCC3)cc1OCC,28µM,n,u,50µM,x,18µM
COc1ccc(N2Cc3ccc(C(=O)N/N=C\c4ccc(O)cc4O)cc3C2)cc1,28.2µM,x,x,x,n,u
CCOc1ccccc1NC(=O)CN1C(=O)NC2(CCCCC2)C1=O,x,n,x,x,x,x
O=C1OCC2(CCN([S+](=O)([O-])c3ccccc3F)C2)N1CCN1CCOCC1 (stereo unspecified),x,n,x,x,x,x
Cc1ccc(S(=O)(=O)c2nc(-c3ccc(F)cc3)oc2N2CCOCC2)cc1,35µM,u,n,n,n,n
Cc1cc(-n2c(C)cc(C(=O)CSc3nncn3C(C)C)c2C)no1,56µM,n,n,n,x,n
Cc1ccc(S(=O)(=O)Nc2ccc3c(c2)n(C)c(=O)n3C)cc1,x,n,n,n,n,n
CCOC(=O)c1ccc(NC(=S)N(CCCN2CCCC2)Cc2ccco2)cc1,56.2µM,n,n,n,n,n
CCCOc1ccc(-c2nc(C#N)c(N3CCN(C(=O)c4cccs4)CC3)o2)cc1,x,n,x,x,x,x
CC(=O)OCC1=C(C(=O)O)N2C(=O)C(NC(=O)C(C)Cn3nc(C)c(Cl)c3C)C2SC1 (stereo unspecified),39.8µM,u,n,n,n,56.2µM
CC(C)CCN1CC2(CCN(C(=O)CCC3NC(=O)NC3=O)CC2)OC1=O (stereo unspecified),x,n,x,x,x,x
COc1cccc(OCC(O)CN2CCN(c3ncccn3)CC2)c1 (stereo unspecified),n,n,n,n,n,n
Cc1ccc(S(=O)(=O)N2CCCC(Cn3cnc4cccnc43)C2)cc1C (stereo unspecified),x,n,x,x,x,x
Cc1ccsc1/C=N/N1CCN(c2ccccn2)CC1,50µM,n,n,63µM,n,40µM
COCCC(=O)N1CCCC(C(=O)c2ccc(Oc3ccccc3)cc2)C1 (stereo unspecified),n,n,n,n,n,n
O=C(NCCc1c[nH]c2ccccc12)[C@@H]1C[C@H]1[C@@H](NP(=O)(c1ccccc1)c1ccccc1)c1ccccc1,79.4µM,x,x,x,n,u
CCOc1cc(/C=N/O)ccc1OCC(N)=O,x,n,x,x,x,x
O=c1oc2cc(O)ccc2cc1-c1nc2c(s1)CCc1ccccc1-2,n,u,n,n,56µM,n
CC1CCc2[nH]c3ccc(C(=O)N4CCCC(C(F)(F)F)C4)cc3c2C1 (stereo unspecified),35µM,n,n,u,x,32µM
O=C(NCCCN1CCOCC1)c1cccc(S(=O)(=O)NCc2ccccc2)c1,n,n,n,n,x,n
O=C(Nc1ccnn1C1CCN(Cc2ccc(OC(F)F)cc2)CC1)C1CCCC1,n,u,n,n,n,n
Cc1ccc(-c2nc(=S)c3c(n2Cc2ccco2)CC(C)(C)OC3)cc1,n[0.0925 µM],x,n,n,56µM,n
CCOc1cc(/C=C/C(=O)c2ccc(C3CCCCC3)cc2)ccc1OC,x,n,x,x,x,x
COc1cc(/C=N/N2CCN(c3ccccc3OC)CC2)ccc1OC(C)=O,n[0.501 µM],n,n,n,n,u
